An excerpt weighted towards active compounds, which were near 3.3% of everything screened.
BRCT inh red = inhibitors of human BRCA1 BRCT-phosphoprotein interaction (red fluorophore); P38398; BRCT-phosphopeptide binding, red fluorescence polarization; Potency, µM (series often up to 76.9 µM), without a hit: at the top dose activity change, negative = inhibition, hits mostly inhibitors; 75,000 compounds, 0.03% hits; AID 892; further: on the % scale 0 is the no-effect control and ±100 the full control effect
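Fluorescence polarization: 100 nM His-tagged BRCA1 BRCT with 100 nM TAMRA-labelled phospho-BACH1 decapeptide, phosphate buffer pH 7.3 with 150 mM NaCl, DTT, 0.01% Tween 20; 12 min RT. Binding inhibition seen as FP decrease.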
15-hLO inh = inhibitors of human 15-lipoxygenase (ALOX15); P16050; purified 15hLO-1, xylenol orange hydroperoxide absorbance; Potency, µM (top dose mostly 57.1 µM), for inactives: at the top dose activity change, negative = inhibition, usual class: inhibitors; 74,000 compounds, 1.4% hits; AID 887; further: potency means the concentration at half of the fitted maximal effect; on the % scale 0 is the no-effect control and ±100 the full control effect; nearly all actives have a fitted effect of over 55% in size
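Compounds were preincubated 15 min at room temperature with 40 nM purified human enzyme (25 mM Hepes pH 7.5, 0.01% Triton X-100); 50 uM arachidonic acid reacted 6 min. Fe-xylenol orange detection, 30 min, absorbance ratio 573/405 nm.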
TsaE inh = inhibitors of E. coli YjeE (TsaE) | P0AF67 | 71,000 compounds, 0.05% hits | purified YjeE enzyme, qHTS inhibition assay | Potency, µM | AID 605
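Purified YjeE (10 uM) with BODIPY Texas Red-labeled ADP probe (2 uM); compounds pin-transferred, 15 min at room temperature. Binding inhibition read as decreased fluorescence polarization; ADP titration as control.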
DNA Pol III inh = blocks replication by bacterial DNA polymerase III holoenzyme; 71,000 compounds, 0.25% hits; Potency, µM (series often up to 57.1 µM), for inactives: at the top dose activity change, negative = inhibition; reconstituted DNA polymerase III holoenzyme replication, biochemical; further: potency means the concentration at half of the fitted maximal effect; on the % scale 0 is the no-effect control and ±100 the full control effect
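Reconstituted *E. coli* holoenzyme (0.35 nM Pol III, 1 nM beta, 154 nM SSB, 2 nM primase) was preincubated with compound for 15 min at RT. Synthesis on 1.4 nM ssM13Gori ran 35 min, then was stopped with PicoGreen/EDTA and read as dsDNA fluorescence.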
Tau fil binding = binders of human tau filaments; P10636; recombinant tau filaments, thioflavin S fluorescence, 15 h; filaments grown with octadecylsulfate alongside compound; Potency, µM (series often up to 57.1 µM), inactives show at the top dose activity change, negative = inhibition; 71,000 compounds, 2% hits; AID 596;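 further: potency means the concentration at half of the fitted maximal effect; on the % scale 0 is the no-effect control and ±100 the full control effect; actives lower thioflavin S fluorescence by blocking filaments or displacing dye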
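Quantitative HTS: thioflavine S signal from ODS-induced tau filaments, excited at 450 nm, emission 510 nm. Conditions: 1 uM tau, 30 uM ODS, 15 h at 37 C, pH 7.4.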
BRCT PPI green = inhibitors of human BRCA1 BRCT-phosphoprotein interaction (green fluorophore); P38398; BRCA1 BRCT-phosphopeptide binding, green fluorescence polarization; 75,000 compounds, 0.05% hits; Potency, µM (top dose mostly 76.9 µM), without a hit: top-dose activity change, negative = inhibition, most hits filed as inhibitors; AID 875;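 further: potency means the concentration at half of the fitted maximal effect; plate controls were peptide without protein for full effect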
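Compounds were incubated for 12 min at room temperature with a complex of 100 nM fluorescein-tagged pBACH1 decapeptide and 250 nM His-tagged BRCT protein. Buffer was phosphate pH 7.3 with EDTA, DTT and Tween 20. Disruption of binding lowers the polarization signal.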
* = called active by the depositor; i = inactive; ? = inconclusive; · = no result shown; [ ] = dose if it differs, or a comment. The call rests on the fitted dose curve; in most records, active means well fitted curve in the direction sought with a large enough effect; inconclusive means small, poorly fitted or top-dose-only effect, or another doubt; inactive means no such curve, though single readings can be large; an effect the other way counts as inactive or inconclusive.

SMILES	BRCT inh red	15-hLO inh	TsaE inh	DNA Pol III inh	Tau fil binding	BRCT PPI green
COC(=O)C1CCN(c2nc3ccccc3nc2C(C#N)C(=O)OCC(C)C)CC1 (stereo unspecified)	-1.2%	-5.7%	i	4.4%	3.98µM*	0.1%
CCOC(=O)c1c(C)[nH]c(C=Nc2ccccc2)c1O	-3.3%	5.01µM*	i	1.4%	4.3%	-3.9%
COc1ccc(N2CCN(C(=O)c3ccc(NS(=O)(=O)c4ccc(F)cc4)cc3)CC2)cc1	-1.8%	?	i	0.7%	15.8µM*	-4.5%
COc1ccc(CNc2ccnc(-c3ccc4c(c3)OCO4)n2)c(OC)c1	-0.1%	?	i	3.6%	-11.7%	-1.5%
CC(C)OC(=O)c1cn(-c2ccccc2)nc1-c1ccco1	-0.7%	20µM*	i	-13.0%	-2.3%	3.2%
CSc1ccc(C2C(C#N)=C(N)Oc3c2ccc(=O)c2c(C)oc(C)c32)cc1 (stereo unspecified)	1.2%	15.8µM*	i	4.6%	50.2%	36.6%
Clc1ccccc1-c1cncnc1NCCN1CCOCC1	0.6%	10.4%	i	-2.3%	0.1%	0.1%
CN1CCN(C(=O)c2cc3nc(-c4ccc(Cl)cc4)cc(C(F)(F)F)n3n2)CC1	0.0%	5.2%[11.4 µM]	i	0.9%[11.4 µM]	2.51µM*	-1.3%
C[C@]1(c2ccccc2)OC(C(=O)O)=CC1=O	-2.7%	-19.9%[25.6 µM]	i	-2.5%	?	-0.9%
c1ccc(-c2cnc(CSc3ncnc4sccc34)o2)cc1	-11.1%	15.8µM*	i	?	-13.0%	3.2%
CC1(C)CC(=O)C2=C(C1)OC(N)=C(C#N)C21CCN(C(=O)OCc2ccccc2)CC1	-1.1%	-14.7%	i	-0.6%	-3.6%	-3.4%
C/C(CCN1CCCCc2nc(C)c(C)cc21)=N\O[C@@H](C)CN1CCCc2nc(C)c(C)cc21	-1.7%[15.4 µM]	-1.5%[11.4 µM]	·	·	·	1.3%[15.4 µM]
CN(C)S(=O)(=O)c1ccc(Nc2ccc(O)c3c2C(=O)c2c([N+](=O)[O-])ccc(O)c2C3=O)cc1	-2.4%[15.4 µM]	3.2%[11.4 µM]	i	-0.7%[11.4 µM]	1µM*	-2.6%[15.4 µM]
O=C(COC(=O)c1cc(-c2cccs2)nc2ccccc12)NCc1ccco1	0.2%	-17.6%	i	-5.7%	15.8µM*	-2.0%
CC(C)C[C@H](NC(=O)[C@@H](O)[C@@H](N)Cc1ccccc1)C(=O)O	2.3%	11.6%	i	-3.4%	-2.8%	-3.0%
CSc1nnc(-c2ccco2)c(-c2ccco2)n1	-20.8%	2µM*	i	?	-24.2%	-11.1%
CN1CCN(C(=O)c2cc3nc(-c4ccccc4)cc(C(F)(F)F)n3n2)CC1	0.3%	0.3%	i	-4.6%	25.1µM*	0.2%
CCCS(=O)(=O)c1c(S(=O)(=O)CCC)c2c(N)cccn2c1C(=O)c1ccc(F)cc1	-1.4%	10µM*	i	-7.9%	394.1%	0.1%
CC(=O)c1c(C)nc2cc(Cl)ccc2c1N	0.1%	11.1%	i	-6.0%	-9.9%	-0.8%
O=c1ccn([C@@H]2O[C@@H](COP(=O)(O)OP(=O)(O)O)[C@H](O)[C@@H]2O)c(=O)[nH]1	2.3%	3.0%	i	10.6%	-9.3%	-4.2%
CCC(=O)CC(NC(=O)OC)c1ccc(F)cc1 (stereo unspecified)	1.5%[15.4 µM]	13.1%[11.4 µM]	·	·	·	-0.3%[15.4 µM]
CCCOc1ccc(C2c3c(oc4cc(C)c(C)cc4c3=O)C(=O)N2CCCN(C)C)cc1OCC (stereo unspecified)	1.2%	4.9%	i	-4.5%	-26.1%	0.4%
O=C(CC1Nc2ccccc2NC1=O)NC1CCCCC1 (stereo unspecified)	-1.6%	-0.9%	i	-0.9%	-5.0%	-0.9%
CCN(CC)CCCCn1c(-c2ccccc2)nc2c(NCCOC)nc(C)nc21	0.3%	5.2%	i	-5.4%	2.5%	-0.6%
COc1ccccc1CNc1ccnc(-c2ccccc2OC)n1	0.1%	12.6µM*	i	-1.9%	2.9%	-0.7%
SMILES	BRCT inh red	15-hLO inh	TsaE inh	DNA Pol III inh	Tau fil binding	BRCT PPI green
CC1(C)CC(Nc2ccc(Nc3ccccc3)cc2)CC(C)(C)N1	-0.2%[15.4 µM]	?	i	-10.5%[11.4 µM]	1.58µM*	-0.8%[15.4 µM]
CN1/C(=C/C=N/n2cnnc2)C(C)(C)c2ccccc21	1.3%	25.1µM*	i	-5.7%	-4.9%	-1.2%
CCCNC(=O)OC[C@@H]1O[C@H](CCO/N=C(\C)CCC(=O)OC[C@@H]2O[C@H](C#Cc3ccccc3)C=C[C@@H]2Oc2ccc(C)cc2)C=C[C@@H]1Oc1ccc(OC)cc1	1.9%[15.4 µM]	7.8%[11.4 µM]	·	·	·	-2.0%[15.4 µM]
COC(=O)c1ccc(C(NC(=O)OCc2ccccc2)/C(C)=C/[C@@H](C)C(=O)NC2CCCCC2)cc1 (stereo partly specified)	0.1%	-20.8%	i	-1.3%	14.0%	-1.3%
O=C(O)c1c(-c2c3ccc(=O)cc-3oc3cc(O)ccc23)cc2ccccc2c1-c1ccccc1	-0.2%[15.4 µM]	13.1%[11.4 µM]	i	-11.2%[11.4 µM]	17.8%[11.4 µM]	-0.7%[15.4 µM]
NC(=O)c1sc(=S)n(-c2ccc(Br)cc2)c1N	-1.1%	10µM*	i	-7.4%	-19.1%	-8.0%
CCCS(=O)(=O)c1c(S(=O)(=O)CCC)c2ccccn2c1C(=O)OC	-1.1%	-6.7%	i	2.9%	1.9%	-1.2%
Cc1cc(Cl)ccc1OC(C)C(=O)Nc1ccccc1N1CCOCC1 (stereo unspecified)	0.3%	-21.8%	i	4.3%	?	0.6%
CCN1c2ccccc2NC2N=C(OC)C(c3ccccc3)C21 (stereo unspecified)	-0.4%	25.1µM*	i	-0.2%	31.6µM*	-0.7%
COc1cc2c3cc1Oc1cc(ccc1O)C[C@@H]1c4c(cc(OC)c(O)c4Oc4ccc(cc4)C[C@H]3[N+](C)(C)CC2)CC[N+]1(C)C	0.4%[15.4 µM]	1.4%[11.4 µM]	i	-9.7%[11.4 µM]	-2.6%[11.4 µM]	-1.7%[15.4 µM]
CCCCCCC1=Cc2cc(OC)c(OC)cc2C(C(C(C)=O)C(=O)OCC)O1 (stereo unspecified)	0.9%[15.4 µM]	-1.7%[11.4 µM]	·	·	·	-2.1%[15.4 µM]

From PubChem
